A selection: hits, their analogues and other compounds. The true share with any hit is near 6.2%.
FMDV antiviral – High Throughput Screening for Foot and Mouth Disease Virus Antivirals; 410,000 tested, 1.2% active; Potency, µM (top dose mostly 57.9 µM), without a hit: top-dose activity change, negative = inhibition, usual class: inhibitors; FMDV antiviral cell-based qHTS; calls by dose curve; tested in HEK293T cells; further: read-out not given here; potency means the concentration at half of the fitted maximal effect; nearly all actives have a fitted effect of over 45% in size
Marburg entry inh – qHTS for inhibitors of binding or entry into cells for Marburg Virus; Marburg virus pseudotyped entry inhibition, cell reporter; Potency, µM (highest dose often 37.8 µM), without a hit: at the highest dose activity change, negative = inhibition, hits mostly inhibitors; 300,000 tested, 1.8% active; calls by dose curve; tested in HEK293 cells; further: potency means the concentration at half of the fitted maximal effect
LASV entry inh – qHTS for Inhibitors of binding or entry into cells for Lassa Virus | Lassa virus pseudotype entry inhibition, cell reporter | Potency, µM (titrated, usually from 37.9 µM), inactives show at the top dose activity change, negative = inhibition, most hits filed as inhibitors | 300,000 tested, 1.2% active; calls by dose curve; tested in HEK293 cells; further: potency means the concentration at half of the fitted maximal effect; nearly all actives have a fitted effect of over 50% in size
HCMV inh – qHTS Assay for inhibitors of the human cytomegalovirus (HCMV); HFF cells, HCMV-luciferase reporter, 72 h; active compounds read low; activity change, negative = inhibition, % at 57.5 µM; 410,000 tested, 4.5% active; AID 1259415, 2018; in the data active means activity change below about -60%; inconclusive means no clear call, values can overlap the other calls; inactive means above about -39%
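Two compound doses tested in HFFs infected with HCMV-luciferase, MOI 1 PFU/cell, 72 h at 37C. Lysate luminescence read with OneGlo; data normalized against buffer-only and 10uM Salinomycin inhibitor controls.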
An asterisk follows results filed as active; ? = inconclusive; · = no result given; ! = not confirmed by another sample; [ ] = remark or other dose. On the % scale 0 is the no-effect control and ±100 the full control effect.

SMILES | FMDV antiviral | Marburg entry inh | LASV entry inh | HCMV inh
Oc1c(CN2CCN(c3ccccc3)CC2)cc(Br)c2cccnc12 | ? | · | · | -70*
COC(=O)c1c(C)[nH]c(O)c1C=Nc1ccc(Oc2ccccc2)cc1 | -20% | 17%[46.1 µM] | ? | -65*
CCCCOc1ccc(CSCCN=C(N)N)cc1 | -12% | ? | ? | -62*
C[C@H](NC(=O)c1ccccc1)C(=O)N1CCN(Cc2ccc3c(c2)OCO3)CC1 | -15% | · | · | 8
CCn1nc(C)cc1C(=O)Sc1ccc(Cl)cc1Cl | ? | 2%[46.1 µM] | 15% | -108*
C/C(=N\NC(=O)c1nnn(-c2nonc2N)c1CN(C)c1ccccc1)c1ccccc1O | 21% | 8.9µM* | ? | -100*
CN1CCN(C2=C(NS(=O)(=O)c3ccccc3)C(=O)c3ccccc3C2=O)CC1 | -3% | · | · | ·
O=C(COc1ccc(Br)cc1Br)NC1CCCC1 | 9% | · | · | -63*
COc1cccc(C(=O)COc2cccc(NC(=O)c3ccco3)c2)c1 | -11% | ? | -13% | -17
COc1ccc(C2C3C(=O)N(Cc4ccccc4)C(=O)C3ON2c2ccccc2)c(OC)c1OC (stereo unspecified) | -1% | ? | 5.6µM* | 5
COc1cc(NC(=O)Cn2ncc(Cl)c(Cl)c2=O)c(C)cc1[N+](=O)[O-] | 13µM* | 7.1µM* | ? | -96*
Cc1cc(Cl)n2c(nc3cc(F)c(F)cc32)c1C#N | 18µM* | 13µM* | ? | -99*
O=C(N/N=C/c1sc(=O)n(-c2ccccc2)c1Cl)c1ccncc1 | -1% | ? | 3% | -86*
CC(=O)N1CCC2(CC1)OC(=O)C(C)=C2C(=O)Nc1cc(C)ccc1C | 0% | · | 27%[46.1 µM] | ?
CN1CCN(C2=Nc3cc(Cl)ccc3Nc3ccccc32)CC1 | -19% | 13µM*! | -14% | ?
O=C(CN1CCOc2ccccc21)NC1CCN(Cc2ccccc2)CC1 | 0% | · | · | -2
COc1ccc(CC(=O)NNc2ncnc3c2cnn3-c2ccc(C)cc2)cc1 | -1% | 5% | -20% | 14
CC1=C(C#N)C(c2ccccc2)C2=C(N1)c1ccccc1C2=O (stereo unspecified) | ? | ? | ? | -71*
CSc1nc(NCCOCCO)c2sc3nc(-c4ccco4)c4c(c3c2n1)CCC4 | 40µM* | ? | ? | -1
Cc1ccc(Sc2ccc(N3CCCC(C(=O)Nc4ccc(Cl)cc4)C3)nn2)cc1 (stereo unspecified) | 7% | -23%[46.1 µM] | ? | -23
Nc1c2c(nc3sc4c(c13)CCCC4)-c1ccccc1CC2 | -42% | 7.1µM* | 11µM* | ?
CCc1csc(CCNC(=O)C2CCC(=O)N(CCOC)C2)n1 (stereo unspecified) | 0% | · | · | 0
Cc1ccc(OCc2cc(C(=O)N(C)Cc3cnn(-c4ccccc4C)c3)no2)cn1 | 0% | ? | 7.9µM* | -26
CCOc1ccc(-n2nc3ccc(N)cc3n2)cc1 | ? | · | · | -93*
CCOc1ccc(-n2nnc3c(=O)n(CC(=O)NCc4ccco4)cnc32)cc1 | -11% | -4%[46.1 µM] | 19% | -18
SMILES | FMDV antiviral | Marburg entry inh | LASV entry inh | HCMV inh
CC1(C(=O)NS(=O)(=O)c2ccc(F)cc2F)CCN1C(=O)CC1CC1 (stereo unspecified) | -9% | · | · | 8
O=C(Nc1ccc2c(c1)OCO2)c1ccc(Br)c(S(=O)(=O)N2CCCC2)c1 | ? | ? | ? | -35
CN1C2CCC1/C(=C\c1ccccc1)C(=O)/C2=C\c1ccccc1 | ? | 15µM* | ? | -66*
COc1ccc(CCNC(=O)c2nnn(CC(=O)Nc3ccccc3)c2N)cc1OC | -4% | 1%[46.1 µM] | 3% | 2
Cc1nc(SC(C)C(=O)Nc2ccccc2Cl)cc(-c2ccccc2)n1 (stereo unspecified) | 0% | ? | ? | -70*
COc1ccc(N(CCCN2C(=O)c3cccc4cccc(c34)C2=O)C(=O)c2cccs2)cc1 | -29% | 2% | 0% | -21
COc1ccc2[nH]cc(C(=O)CN(C)C)c2c1 | -17% | · | · | 39
C(=C\c1ccccn1)/c1ccccn1 | 40% | 7%[46.1 µM] | 6% | 80
COc1ccc(S[C@@H](CCN2CC[C@H](C)CCC2=O)c2ccccc2)cc1 | -6% | · | · | -8
Cc1cnc(Nc2nc3ccccc3o2)nc1C(=O)Nc1cccc(C(F)(F)F)c1 | 3% | -21% | 0% | -74*
Cc1ccccc1-n1c(C)nnc1SCC(=O)NC1CCCc2ccccc21 (stereo unspecified) | 13% | ? | 2% | -26
Cc1ccc(C(=O)N(Cc2nc(-c3ccc(C)cc3)no2)C(C)C)cc1 | -23% | · | · | 6
COc1ccc(N(CC(=O)Nc2cccnc2)S(C)(=O)=O)cc1 | 0% | -1%[46.1 µM] | 1% | 17
C=CCOc1c(CNc2cccc(C(=O)O)c2)cccc1OCC | 6% | 22% | 15% | -81*
Cc1ccc(Cl)cc1N1CCN(C(=O)CCC(=O)O)CC1 | -6% | 20% | 6% | ?
CCN(CC)c1ccc(NC(=O)COCc2cc(-c3ccc4c(c3)OCO4)on2)c(C)c1 | -17% | · | -11%[46.1 µM] | -17
Cc1ccccc1C(=O)O/N=C(\N)Cc1cccs1 | 2% | ? | 9%[46.1 µM] | -62*
O=C(NC1CC2CCCC(C1)N2Cc1ccccc1)c1cccc(Cl)c1 (stereo unspecified) | -12% | 1.3µM* | 1% | -40
CCc1ccc(C(=O)Nc2nc3ccccc3[nH]2)cc1 | 5.6µM* | ? | ? | -101*
CCc1ccc(NC(=O)c2cc3c(C)nc4ccccc4c3o2)cc1 | ? | ? | ? | -29
CCOC(=O)c1ccc(NS(=O)(=O)c2cc3c4c(c2)CCN4C(=O)CC3)cc1 | 21% | -7% | ? | -81*
C/C(=N\NC(=O)CN(c1ccccc1)S(=O)(=O)c1ccccc1[N+](=O)[O-])C(C)(C)C | 1% | ? | 8% | -63*
OCC1(Cc2ccccc2C(F)(F)F)CCN(Cc2ccc3c(c2)CCO3)CC1 | 1% | ? | -5%[46.1 µM] | -76*
CC(C)N=C(NS(=O)(=O)c1ccccc1)C(Cl)(Cl)Cl | 0% | ? | ? | -98*
CCN(CC)S(=O)(=O)c1ccc(NC(=O)COC(=O)CN2C(=O)c3ccccc3C2=O)cc1 | 13% | 2% | -3% | 26
